Reference: ChEMBL document CHEMBL4513141, “CO-ADD screening of NIH (USA) - Clinical Collection” (2021)
Potency and affinity values are given separately.

Columns and labels:
[1] = tested on: Staphylococcus aureus; conditions: Concentration 20 uM; ASSAY_TEST Inhibition of Bacterial Growth; detection method Absorption (OD600); MEDIA CAMHB; plate type 384well; NBS; CORNING #3640; time 18 hr
[2] = tested on: Escherichia coli; conditions: Concentration 20 uM; ASSAY_TEST Inhibition of Bacterial Growth; detection method Absorption (OD600); MEDIA CAMHB; plate type 384well; NBS; CORNING #3640; time 18 hr

SMILES	Inhibition [1] [%]	Inhibition [2] [%]
CN1CCCC(n2nc(Cc3ccc(Cl)cc3)c3ccccc3c2=O)CC1.Cl (stereo not drawn) [AZELASTINE HYDROCHLORIDE]	-20.95	3.65
Nc1ccc(S(=O)(=O)c2ccc(N)cc2)cc1 [DAPSONE]	-0.58	0.96
CC(=O)OCC(=O)[C@@]1(O)CC[C@H]2[C@@H]3C[C@H](C)C4=CC(=O)C=C[C@]4(C)[C@H]3[C@@H](O)C[C@@]21C [METHYLPREDNISOLONE ACETATE]	6.17	-0.44
NS(=O)(=O)c1cc2c(cc1C(F)(F)F)NC(Cc1ccccc1)NS2(=O)=O (stereo not drawn) [BENDROFLUMETHIAZIDE]	4.68	-3.75
N=c1cc(N2CCCCC2)nc(N)n1O	14.68	-3.43
C=C1/C(=C\C=C2/CCC[C@]3(C)[C@@H]([C@H](C)/C=C/[C@@H](O)C4CC4)CC[C@@H]23)C[C@@H](O)C[C@@H]1O [CALCIPOTRIENE]	9.78	4.8
CC(=O)NCCCCCCNC(C)=O [HEXAMETHYLENEBISACETAMIDE]	-6.23	3.8
NC(=O)c1cccnc1 [NIACINAMIDE]	11.51	3.02
CC1=C(/C=C/C(C)=C/C=C/C(C)=C\C(=O)O)C(C)(C)CCC1 [ISOTRETINOIN]	5.02	-1.2
CN1CCN(c2nc3cc(C(F)(F)F)ccc3n3cccc23)CC1.O=C(O)/C=C\C(=O)O.O=C(O)/C=C\C(=O)O	3.37	4.75
Oc1ncc(F)cn1	12.62	10.23
CN(CCOc1ccc(NS(C)(=O)=O)cc1)CCc1ccc(NS(C)(=O)=O)cc1 [DOFETILIDE]	11.97	6.72
COc1ccc(C(=O)NCc2ccc(OCCN(C)C)cc2)cc1OC.Cl	-18.22	2.89
O=C(CCCN1CC=C(n2c(=O)[nH]c3ccccc32)CC1)c1ccc(F)cc1 [DROPERIDOL]	14.29	-7.37
CN1C(=O)CC[C@H]1c1cccnc1 [COTININE]	-20.45	7.12
C[C@]12CC[C@@H]3c4ccc(OS(=O)(=O)[O-])cc4CC[C@H]3[C@@H]1CCC2=O.[Na+] [ESTRONE SODIUM SULFATE]	8.52	6.3
Cl.O.O=C(c1ccc(F)cc1)C1CCN(CCn2c(=S)[nH]c3ccccc3c2=O)CC1	2.33	1.4
C[C@]12CC[C@@H]3c4ccc(O)cc4CC[C@H]3[C@@H]1CC[C@@H]2O [ESTRADIOL]	2.2	-0.2
CC(C)(S)C(N)C(=O)O (stereo not drawn) [DL-PENICILLAMINE]	15.93	-3.28
CC(=O)O[C@]1(C(C)=O)CC[C@H]2[C@@H]3C[C@H](C)C4=CC(=O)CC[C@]4(C)[C@H]3CC[C@@]21C [MEDROXYPROGESTERONE ACETATE]	10.39	2
CCOC(=O)O[C@]1(C(=O)OCCl)CC[C@H]2[C@@H]3CCC4=CC(=O)C=C[C@]4(C)[C@H]3[C@@H](O)C[C@@]21C [LOTEPREDNOL ETABONATE]	-21.62	4.07
CCCN(CCC)S(=O)(=O)c1ccc(C(=O)O)cc1 [PROBENECID]	13.34	1.2
C[C@@H]1CN(CCCn2c3ccccc3c3ccccc32)C[C@H](C)N1.Cl.O	5.93	5.61
COC1=CC(=O)C[C@@H](C)[C@]12Oc1c(Cl)c(OC)cc(OC)c1C2=O [GRISEOFULVIN]	7.83	2.08
